Source: PMC11995724, “Antibiotic target discovery by integrated phenotypic and activity-based profiling of electrophilic fragments” (Cell chemical biology, 2025)
In all, about 3,200 compounds went through this assay and about 75 (2%) showed an effect of 50% or more. What follows is part of a selection rich in strong results, with near analogues and random picks from the rest.

System: T1, S. aureus MSSA476
T1 construct: MSSA476
Parameters: species or system S. aureus MSSA476 (TSB) or V. cholerae SAD30 (LB); 384-well bacterial growth screen at 25 uM, OD600 relative to DMSO control
Settings: relative growth, OD600, TSB; 25 µM; inhibitor

Structure (SMILES)	% of control remaining
N#Cc1c(NC(=O)CCl)oc(-c2ccco2)c1-c1ccco1 [5-D10, 2-chloro-N-[4'-cyano-2'-(furan-2-yl)-[2,3'-bifuran]-5'-yl]acetamide]	66.6667%
CSc1ccc(C=C(C#N)C(=O)Nc2cccc(Cl)c2C)cc1 [8-N11, N-(3-chloro-2-methylphenyl)-2-cyano-3-[4-(methylsulfanyl)phenyl]prop-2-enamide]	130.788%
O=C1C=CC(=O)N1c1ccc(OC(F)(F)F)cc1 [10-J19, 1-[4-(trifluoromethoxy)phenyl]-2,5-dihydro-1H-pyrrole-2,5-dione]	5.9375%
CC(NC(=O)CCl)c1cn(-c2ccccc2)nn1 (centres unmarked) [5-O06, 2-chloro-N-[1-(1-phenyl-1H-1,2,3-triazol-4-yl)ethyl]acetamide]	91.0747%
CCc1nsc(N2CCN(C(=O)C(C#N)=Cc3ccco3)CC2)n1 [9-K05, 2-[4-(3-ethyl-1,2,4-thiadiazol-5-yl)piperazine-1-carbonyl]-3-(furan-2-yl)prop-2-enenitrile]	96.779%
N#CC(=Cc1ccc([N+](=O)[O-])c(Cl)c1)C(=O)NC1CCCCC1 [8-B08, 3-(3-chloro-4-nitrophenyl)-2-cyano-N-cyclohexylprop-2-enamide]	29.8755%
O=C(CCl)c1ccc(Oc2ccccc2)cc1 [10-G20, 2-chloro-1-(4-phenoxyphenyl)ethan-1-one]	-0.625%
O=C(CCl)NCC1CCCN(C(=O)C(F)(F)F)C1 (centres unmarked) [7-N18, 2-chloro-N-{[1-(2,2,2-trifluoroacetyl)piperidin-3-yl]methyl}acetamide]	107.378%
Cc1cc(C(=O)CCl)c(C)n1-c1ccc(OC(F)(F)F)cc1 [10-G04, 2-chloro-1-{2,5-dimethyl-1-[4-(trifluoromethoxy)phenyl]-1H-pyrrol-3-yl}ethan-1-one]	115.313%
Cc1ccc(NC(=O)CN2CCN(C(=O)CCl)CC2)cc1.Cl [4-D16, 2-[4-(2-chloroacetyl)piperazin-1-yl]-N-(4-methylphenyl)acetamide hydrochloride]	131.872%
C=CC(=O)NCc1ccc(C(=O)N2CCC[C@@H]2C(N)=O)cc1 [3-L22, (2R)-1-{4-[(prop-2-enamido)methyl]benzoyl}pyrrolidine-2-carboxamide]	98.2151%
O=C(CCl)N1N=C(c2ccco2)CC1c1cccc(Cl)c1 (stereo not drawn) [5-M17, 2-chloro-1-[5-(3-chlorophenyl)-3-(furan-2-yl)-4,5-dihydro-1H-pyrazol-1-yl]ethan-1-one]	81.9672%
O=C(O)c1coc(C(=O)CCl)c1 [10-B07, 5-(2-chloroacetyl)furan-3-carboxylic acid]	79.6875%
Cl.O=C(CCl)NC1CCN(Cc2cscn2)CC1 [7-H04, 2-chloro-N-{1-[(1,3-thiazol-4-yl)methyl]piperidin-4-yl}acetamide hydrochloride]	88.2261%
C=CC(=O)NCCc1nnc(C)s1 [3-G22, N-[2-(5-methyl-1,3,4-thiadiazol-2-yl)ethyl]prop-2-enamide]	111.45%
Cc1cc(C(=O)CCl)c(C)n1-c1cccc(Cl)c1 [10-N18, 2-chloro-1-[1-(3-chlorophenyl)-2,5-dimethyl-1H-pyrrol-3-yl]ethan-1-one]	100.313%
O=C(CCl)Nc1nc(-c2ccccc2)cs1 [4-L04, 2-chloro-N-(4-phenyl-1,3-thiazol-2-yl)acetamide]	143.306%
NC(=O)Nc1ccc(C(=O)CCl)cc1 [10-J07, [4-(2-chloroacetyl)phenyl]urea]	55.625%
N#Cc1c(NC(=O)CCl)oc(-c2cccs2)c1-c1cccs1 [6-I09, 2-chloro-N-[3-cyano-4,5-bis(thiophen-2-yl)furan-2-yl]acetamide]	37.9024%
COc1cc(C=C(C#N)C(=O)NC2CCCCC2)cc(Cl)c1O [8-H21, 3-(3-chloro-4-hydroxy-5-methoxyphenyl)-2-cyano-N-cyclohexylprop-2-enamide]	104.564%
C=CC(=O)N1CCC(C(=O)N2CCN(CC(C)C)C(=O)C2C)CC1 (centres unmarked) [2-B08, 3-methyl-1-(2-methylpropyl)-4-[1-(prop-2-enoyl)piperidine-4-carbonyl]piperazin-2-one]	92.6023%
Cc1c(C#N)c(NC(=O)CCl)n(Cc2ccco2)c1C [4-D09, 2-chloro-N-{3-cyano-1-[(furan-2-yl)methyl]-4,5-dimethyl-1H-pyrrol-2-yl}acetamide]	96.0457%
NC(=O)CCc1ccc(C(=O)CCl)cc1 [10-I03, 3-[4-(2-chloroacetyl)phenyl]propanamide]	108.125%
CN(CC(=O)Nc1ccccc1Cl)C(=O)CCl [4-D05, 2-chloro-N-{[(2-chlorophenyl)carbamoyl]methyl}-N-methylacetamide]	122.344%

Structure (SMILES)	% of control remaining
C=CC(=O)N1C[C@H](NC(C)=O)[C@@H](c2ccnn2C)C1 (racemic) [2-M16, rac-N-[(3R,4S)-4-(1-methyl-1H-pyrazol-5-yl)-1-(prop-2-enoyl)pyrrolidin-3-yl]acetamide]	90.5135%
O=C(CCl)c1ccc2c(c1)CCN(C(=O)C(F)(F)F)C2 [10-E09, 1-[6-(2-chloroacetyl)-1,2,3,4-tetrahydroisoquinolin-2-yl]-2,2,2-trifluoroethan-1-one]	20.625%
N#CC(=Cc1cc(F)ccc1F)C(=O)NC1CCCCC1 [8-G08, 2-cyano-N-cyclohexyl-3-(2,5-difluorophenyl)prop-2-enamide]	64.3983%
C=CC(=O)N1CCC(C(=O)Nc2ccc(CC)cc2)CC1 [3-J12, N-(4-ethylphenyl)-1-(prop-2-enoyl)piperidine-4-carboxamide]	97.5185%
COc1ccccc1NC(=O)c1ccc(NC(=O)CCl)cc1 [4-O17, 4-(2-chloroacetamido)-N-(2-methoxyphenyl)benzamide]	92.2344%
CCOC(=O)c1[nH]c(C)c(C(=O)CCl)c1C [10-A10, ethyl 4-(2-chloroacetyl)-3,5-dimethyl-1H-pyrrole-2-carboxylate]	136.563%
CN1C=CC(=C(C#N)C(=O)CCl)C=C1 [10-G21, 4-chloro-2-(1-methyl-1,4-dihydropyridin-4-ylidene)-3-oxobutanenitrile]	112.5%
C=CC(=O)NCc1ccc(C(=O)N2CCCOC(C)(C)C2)cc1 [3-N06, N-{[4-(2,2-dimethyl-1,4-oxazepane-4-carbonyl)phenyl]methyl}prop-2-enamide]	118.764%
CSc1cccc(-n2c(C)cc(C(=O)CCl)c2C)c1 [10-J16, 2-chloro-1-{2,5-dimethyl-1-[3-(methylsulfanyl)phenyl]-1H-pyrrol-3-yl}ethan-1-one]	12.8125%
C=CC(=O)N(C)Cc1cn(C)nc1C(C)C [3-F15, N-methyl-N-{[1-methyl-3-(propan-2-yl)-1H-pyrazol-4-yl]methyl}prop-2-enamide]	119.808%
CC(NC(=O)C(C#N)=Cc1cccc(Cl)c1Cl)c1ccccc1 (stereo not drawn) [9-N04, 2-cyano-3-(2,3-dichlorophenyl)-N-(1-phenylethyl)prop-2-enamide]	0.5993%
O=C(CCl)c1cc2c3c(c1)CC(=O)N3CCC2 [10-G16, 6-(2-chloroacetyl)-1-azatricyclo[6.3.1.0,4,12]dodeca-4(12),5,7-trien-2-one]	130.938%
C=CC(=O)Nc1cc(NC(=O)C2CCC2)ccc1F [2-E10, N-[4-fluoro-3-(prop-2-enamido)phenyl]cyclobutanecarboxamide]	111.749%
CS(=O)(=O)c1ccc(C(=O)CCl)cc1 [10-I13, 2-chloro-1-(4-methanesulfonylphenyl)ethan-1-one]	83.125%
O=C(CCl)c1cc(Cl)ccc1Cl [10-E16, 2-chloro-1-(2,5-dichlorophenyl)ethan-1-one]	80%
CN(C)S(=O)(=O)c1ccc(Cl)c(NC(=O)CCl)c1 [6-H12, 2-chloro-N-[2-chloro-5-(dimethylsulfamoyl)phenyl]acetamide]	88.439%
COc1ccccc1NC(=O)C(C#N)=Cc1ccc(C)s1 [8-B15, 2-cyano-N-(2-methoxyphenyl)-3-(5-methylthiophen-2-yl)prop-2-enamide]	118.838%
O=C(CCl)Nc1ccc(Oc2ccccc2)cc1 [4-J09, 2-chloro-N-(4-phenoxyphenyl)acetamide]	73.5588%
CS(=O)(=O)N1CCc2cc(C(=O)CCl)ccc21 [10-B19, 2-chloro-1-(1-methanesulfonyl-2,3-dihydro-1H-indol-5-yl)ethan-1-one]	0.3125%
Cc1cc(C(=O)CCl)c(C)n1CCc1ccc(F)cc1 [10-G14, 2-chloro-1-{1-[2-(4-fluorophenyl)ethyl]-2,5-dimethyl-1H-pyrrol-3-yl}ethan-1-one]	123.75%
O=C(CCl)Nc1cc(-n2cnnn2)ccc1Cl [6-A05, 2-chloro-N-[2-chloro-5-(1H-1,2,3,4-tetrazol-1-yl)phenyl]acetamide]	78.1951%
CC(=O)N1CCc2cc(C(=O)C(C)Cl)ccc21 (centres unmarked) [10-L22, 1-(1-acetyl-2,3-dihydro-1H-indol-5-yl)-2-chloropropan-1-one]	124.375%
CC(C)C(=O)Nc1ccc(C(=O)C(C)Cl)cc1 (centres unmarked) [10-E08, N-[4-(2-chloropropanoyl)phenyl]-2-methylpropanamide]	106.875%
